{"source": "PubChem BioAssay (Tox21)", "note": "Records with an inconclusive call do not appear. Values without a mark were called inactive. The source made the active and inactive calls. The call rests on the fitted dose curve; in most records, active means well fitted cell-killing curve with a large enough effect in the repeat runs; inconclusive means weak or mixed curves, or effect the other way; inactive means no such curve, though single readings can be large or run the other way. Non-standard residues stand in square brackets, D forms with d. Residues, ends and D or L forms follow the SMILES beside them. *: point of attachment. Sta = CC(C)C[C@H](N)[C@@H](O)CC(=O)O; Isovaleryl = CC(C)CC(=O)*"}
{"test": "qHTS assay to identify small molecule agonists of the estrogen receptor alpha (ER-alpha) signaling pathway in the presence of an antagonist - cell viability counter screen (AID 1259386);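 further: cells exposed to compounds for 22 h at 37 °C before the viability read; on the % scale 0 is the no-effect control and ±100 the full control effect; nearly all actives have a fitted effect of over 30% in size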", "details": "VM7Luc4E2 viability, CellTiter-Fluor fluorescence, 22 h; series mostly up to 92.4 µM", "source_text": "National Center for Advancing Translational Sciences [NCATS]\nNIH Chemical Genomics Center [NCGC]\nU.S. Environmental Protection Agency [EPA]\nNational Institutes of Environmental Health Sciences [NIEHS]\nNational Toxicology Program [NTP]\nU.S. Food and Drug Administration [FDA]\nEstrogen receptor (ER), a member of nuclear hormone receptor plays an important role in development, metabolic homeostasis and reproduction. Two subtypes of ER, ER-alpha and ER-beta, have similar expression patterns with some uniqueness in both types. Endocrine disrupting chemicals (EDCs) and their interactions with steroid hormone receptors like ER causes disruption of normal endocrine function. Therefore, it is important to understand the effect of environmental chemicals in ER signaling pathway. For identifying ER agonists, VM7Luc4E2 cell line has been used in the current assay.\nVM7Luc4E2 cell line (provided by Denison MS, University of California) endogenously expresses full-length ER-alpha and is stably transfected with a plasmid containing four estrogen responsive elements (ERE) upstream of a luciferase reporter gene. This current screening for measuring luciferase reporter gene activity using VM7Luc4E2 cells against Tox21 10K library collection is a confirmation study on agonist mode screening in presence of ER-antagonist (ICI-182,780) at 10.0nM final concentration. The cytotoxicity of the compounds was tested in parallel by measuring the cell viability using CellTiter-Fluor assay system (Promega, Madison, WI) in the same wells.\nTox21 Assay Protocol Summary:\nVM7Luc4E2 cells were cultured in phenol red free assay medium containing 10% charcoal stripped FBS for 5 days prior to the assay. The cells were dispensed at 4,000 cells in 4uL of assay medium per well into white wall/solid-bottom 1536-well plates (Corning Life Sciences, Corning, NY) using a Multidrop Combi (Thermo Fisher Scientific Inc., Waltham, MA) dispenser. After the assay plates were incubated at 37C and 5% CO2 for 24hr, 1uL of 10.0nM (final concentration) ICI-182,780 or assay buffer was added using two separate tips of Flying Reagent Dispenser (FRD, Aurora Discovery, San Diego, CA). Then 23nL of compounds dissolved in DMSO at 15 concentrations and positive controls or DMSO only was transferred to the assay plates by a Pintool station (Wako, San Diego, CA). The assay plates were incubated at 37C and 5% CO2 for 22hr. After 21hr incubation at 37C, 1uL/well CellTiter-Fluor reagent (Promega Corporation, Madison, WI) was added to each well using FRD and after 1hr incubation at 37C and 5% CO2, the fluorescence signal was measured on ViewLux plate reader (PerkinElmer, Shelton, CT)."}
{"smiles": "N=C(N)N", "outcome": "inactive"}
{"smiles": "c1coc(Cn2cccc2)c1", "outcome": "inactive"}
{"smiles": "CC(=O)SCC(CC(=O)c1ccc(C)cc1)C(=O)O", "note": "(stereo not given)", "outcome": "inactive"}
{"smiles": "C[n+]1ccccc1/C=N/O", "outcome": "inactive"}
{"smiles": "CCCCCCCCCCCBr", "outcome": "inactive"}
{"smiles": "COC(=O)c1cc(Cl)c(NC(C)=O)cc1OC", "outcome": "inactive"}
{"smiles": "C[C@@H]1CCC[C@H](C)N1CCCC(O)(c1ccccc1)c1ccccn1", "note": "(stereo not given in full)", "outcome": "inactive"}
{"smiles": "C=CC(C)(CCC=C(C)C)OC(=O)C(C)C", "note": "(stereo not given)", "outcome": "inactive"}
{"smiles": "CCC(C)(C)C", "outcome": "inactive"}
{"smiles": "CN(C)CCCN(C)C", "activity change, negative = cytotoxicity": "0.833% [at 8.39 µM]"}
{"smiles": "COC(=O)/C=C(\\C)CCC=C(C)C", "outcome": "inactive"}
{"smiles": "CCOC(=O)COc1ccc2c(C)c(CCN(CC)CC)c(=O)oc2c1Cl", "outcome": "inactive"}
{"smiles": "CCCCOCCCC", "outcome": "inactive"}
{"smiles": "CC(C)CC(=O)N[C@H](C(=O)N[C@H](C(=O)N[C@@H](CC(C)C)[C@@H](O)CC(=O)N[C@@H](C)C(=O)N[C@@H](CC(C)C)[C@@H](O)CC(=O)O)C(C)C)C(C)C", "note": "(Isovaleryl-VV[Sta]A[Sta]-OH)", "outcome": "inactive"}
{"smiles": "Cc1nnc(C(=O)NC(C)(C)c2nc(C(=O)NCc3ccc(F)cc3)c(O)c(=O)n2C)o1", "outcome": "inactive"}
{"smiles": "NC(=O)CC[C@@H](N)C(=O)O", "outcome": "inactive"}
{"smiles": "O=C1CCCc2c(O)cccc21", "outcome": "inactive"}
{"smiles": "COc1cc2nc(N3CCN(C(=O)C4CCCO4)CC3)nc(N)c2cc1OC", "note": "(stereo not given)", "outcome": "inactive"}
{"smiles": "NNC(=O)CCCCC(=O)NN", "outcome": "inactive"}
{"smiles": "CN(C)CCc1c[nH]c2ccc(C[C@H]3COC(=O)N3)cc12", "outcome": "inactive"}
{"smiles": "CCCCCCCC(=O)N(C)C", "outcome": "inactive"}
{"smiles": "N=C(N)N1CCc2ccccc2C1", "activity change, negative = cytotoxicity": "-0.402% [at 8.39 µM]"}
{"smiles": "CC(C)(Sc1cc(C(C)(C)C)c(O)c(C(C)(C)C)c1)Sc1cc(C(C)(C)C)c(O)c(C(C)(C)C)c1", "outcome": "inactive"}
{"smiles": "C=CCN1CCc2nc(N)sc2CC1", "outcome": "inactive"}
{"smiles": "C[C@@H]1CC[C@@]2(OC1)O[C@H]1C[C@H]3[C@@H]4CC[C@H]5C[C@@H](O)CC[C@]5(C)[C@H]4CC(=O)[C@]3(C)[C@H]1[C@@H]2C", "activity change, negative = cytotoxicity": "0.111% [at 8.39 µM]"}
{"smiles": "CCN(CC)CC", "outcome": "inactive"}
{"smiles": "Cc1ccc(O)c([N+](=O)[O-])c1", "outcome": "inactive"}
{"smiles": "O=Cc1ccc(C(=O)O)cc1", "outcome": "inactive"}
{"smiles": "CC(CC(=O)Cl)CC(C)(C)C", "note": "(stereo not given)", "outcome": "inactive"}
{"smiles": "N#Cc1cc(NC(=O)C(=O)O)c(Cl)c(NC(=O)C(=O)O)c1", "outcome": "inactive"}
{"smiles": "O=C(O)Cc1c(Cl)ccc(Cl)c1Cl", "outcome": "inactive"}
{"smiles": "Cc1ccc2cccnc2c1", "outcome": "inactive"}
{"smiles": "COc1cc(NS(=O)(=O)c2ccc(N)cc2)ncn1", "outcome": "inactive"}
{"smiles": "CCCOc1ccc(C(=O)OCCN(CC)CC)cc1N", "outcome": "inactive"}
{"smiles": "CC/C=C\\CCOC(=O)c1ccccc1", "outcome": "inactive"}
{"smiles": "Cc1cccc(N)n1", "outcome": "inactive"}
{"smiles": "CC1(C)C(=O)C(C)(C)C1=O", "outcome": "inactive"}
{"smiles": "Clc1ccc2c(c1)Nc1ccccc1S2", "outcome": "inactive"}
{"smiles": "CC(C)(C)c1ccc(N)cc1", "outcome": "inactive"}
{"smiles": "CNC(C)=O", "outcome": "inactive"}
